Experimental data published in PubChem BioAssay (NCI).
About 83,000 compounds went through this panel and 20% of them were active in at least one assay; those are over-represented in the sample as a whole.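 Single-concentration screen, 48 h exposure, 96-well plates. Endpoint: percent growth. Below 10 = active.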 Unmarked numbers belong to inactive results. The source made the active and inactive calls.

How the values were obtained:
Assay in all cases: NCI-60 one-dose screen, 48 h (100 = growth as untreated, 0 = no growth, -100 = all killed)
Settings in all cases: 10 µM unless noted
NCI-H23 lung = system: NCI-H23 lung
NCI-H226 lung = system: NCI-H226 lung
NCI-H322M lung = system: NCI-H322M lung
HOP-62 NSCLC = system: HOP-62 NSCLC
NCI-H460 lung = system: NCI-H460 lung
HOP-92 NSCLC = system: HOP-92 NSCLC
NCI-H522 lung = system: NCI-H522 lung
A549/ATCC NSCLC = system: A549/ATCC NSCLC
786-0 renal = system: 786-0 renal
COLO 205 colon = system: COLO 205 colon
DU-145 prostate = system: DU-145 prostate
MALME-3M melanoma = system: MALME-3M melanoma
MDA-MB-231 breast = system: MDA-MB-231 breast
RXF 393 renal = system: RXF 393 renal
SF-268 CNS = system: SF-268 CNS
SF-295 CNS = system: SF-295 CNS
SF-539 CNS = system: SF-539 CNS
UACC-257 melanoma = system: UACC-257 melanoma
M14 melanoma = system: M14 melanoma

SMILES | growth (NCI-H23 lung) | growth (NCI-H226 lung) | growth (NCI-H322M lung) | growth (HOP-62 NSCLC) | growth (NCI-H460 lung) | growth (HOP-92 NSCLC) | growth (NCI-H522 lung) | growth (A549/ATCC NSCLC) | growth (786-0 renal) | growth (COLO 205 colon) | growth (DU-145 prostate) | growth (MALME-3M melanoma) | growth (MDA-MB-231 breast) | growth (RXF 393 renal) | growth (SF-268 CNS) | growth (SF-295 CNS) | growth (SF-539 CNS) | growth (UACC-257 melanoma) | growth (M14 melanoma)
COc1cccc(-c2nc(SCC(=O)Nc3ccc(C(=O)/C=C/c4ccc(OC)c(OC)c4)cc3)[nH]c(=O)c2C#N)c1 | 77.7% | 105% | 76.3% | 94.1% | 94.7% | 93.2% | 75.4% | 90.6% | 99.4% | 103% | 89.4% | 97.4% | 67.6% | 85.2% | 82.9% | 94.5% | 86.2% | 97.4% | 100%
COc1ccc(N=Nc2nccs2)c(O)c1 | 79.3% | 63.6% | 88.4% | 66.3% | 40.4% | 52.8% | 69.2% | 97.2% | 18.9% | 44.2% | 51.3% | 92.1% | 35.8% | 52.7% | 26.4% | 95% | 40.2% | 85.3% | 59.6%
COc1cc(C)c(C2C(C#N)=C(N)Oc3n[nH]c(-c4cccs4)c32)cc1C(C)C (centres undefined) | 93.9% | 101% | 108% | 96.8% | 107% | 99.7% | 91.2% | 86.7% | 103% | 118% | 108% | 121% | 107% | 99.5% | 101% | 101% | 104% | 90.4% | 105%
O=C1c2ccccc2OC=C(c2ccccc2)N1CCCCNc1ccc(S(=O)(=O)Nc2ncccn2)cc1 | 101% | 91.4% | 92.8% | 90.1% | 103% | 75.8% | 82.9% | 81.3% | 90.6% | 114% | 109% | 110% | 96.8% | 98.9% | 91% | 94% | 102% | 91.6% | 99.6%
O=[N+]([O-])c1ccccc1/C=N\NC(=S)N/N=C/c1ccccc1[N+](=O)[O-] | 70.1% | 83.1% | 63.7% | 56.5% | 10% | 53.7% | 23.2% | 74.8% | 74.9% | 94.6% | 62.1% | 19% | 83% | 76.3% | 41% | 29.8% | 56.3% | 83.2% | 37.6%
Cn1ccnc1C(=O)/C=C/c1ccc(CC(=O)Nc2ccccc2)cc1 | 18.9% | 47% | 2.66% (active) | 6.23% (active) | -19% (active) | 26.6% | 12.8% | 5.36% (active) | 18.6% | 4.76% (active) | 10.3% | 72.8% | 12.6% | 12.1% | 10.6% | 26.2% | -18.5% (active) | 78.7% | 27.8%
COc1ccc(CN2c3ccccc3Oc3ccccc32)cc1O | 33.8% | 93.9% | 56.3% | 42.1% | 13.3% | 32.8% | -33.2% (active) | 37.6% | 43.2% | 91.3% | 36.8% | 45.1% | 56.6% | 50.1% | 57.4% | 14.5% | 16.3% | 39.1% | 18%
CC(O)CN(CC(C)O)c1ccc2c(c1)Cc1cc([N+](=O)[O-])ccc1-2 (centres undefined) | 93.5% | 101% | 65.8% | 102% | 104% | 88.7% | 80% | 119% | 107% | 104% | 101% | 83.7% | 99.6% | 105% | 85.2% | 90.3% | 92.4% | 125% | 106%
COc1cc(-c2nn(-c3ccc(C)cc3)cc2C(=O)O)ccc1O | 89.1% | 102% | 96.7% | 88.2% | 104% | 97.7% | 79.5% | 107% | 101% | 112% | 109% | 90% | 91.7% | 125% | 90.4% | 97.9% | 101% | 105% | 96.8%
NC(=NCCCC1(c2ccccc2)CCCC1)Nc1ccc(Cl)cc1 | 44% | 96.5% | 36.2% | 69.6% | -32.8% (active) | 9.43% (active) | 56.9% | 63.1% | 65.5% | -72.5% (active) | 37.8% | -48.9% (active) | 1.92% (active) | 51.7% | 58.5% | 10% | 51.3% | 26.4% | -65.5% (active)
FC(F)(F)Oc1ccc2nc3nc4ccc[nH]c4cc3c2c1 | 64.7% | 57.2% | 71.6% | 58.4% | 46.2% | 84.7% | 75.3% | 64.5% | 46.4% | 95.4% | 87.7% | 93% | 74.2% | 76.7% | 82.3% | 98.2% | 84.8% | 103% | 96.2%
COc1ccccc1Nc1nc(-c2cc3cccc(C(F)(F)F)c3oc2=O)cs1 | 18.6% | 13.4% | 33% | 25.3% | 4.14% (active) | 26.9% | -16.5% (active) | 17.1% | 20.8% | -50.3% (active) | 7% (active) | 78.2% | 19.1% | 26.7% | 26.2% | 3.82% (active) | -32.9% (active) | 57.1% | 13.5%
CCOC(=O)c1c(C(=O)OCC)c2cc(-c3ccn4c(C(=O)c5ccccc5)c(C(=O)OCC)c(C(=O)OCC)c4c3)ccn2c1C(=O)c1ccccc1 | 88.8% | 93.1% | 99.9% | 97.4% | 98.3% | 52.4% | 75.6% | 91.5% | 98.4% | 109% | 100% | 87.3% | 82.8% | 96.7% | 85% | 106% | 89.9% | 95.1% | 101%
Cc1cc(N2CCN(C)CC2)nc(NC2CCCC(Nc3ccnc4cc(Cl)ccc34)C2)n1 (centres undefined) | 35.9% | 5.72% (active) | -6.32% (active) | -31.2% (active) | -26.6% (active) | -69.9% (active) | -46.4% (active) | 3% (active) | -60.5% (active) | -76.1% (active) | 16.9% | -82.9% (active) | -76.4% (active) | -62.2% (active) | -2.4% (active) | -71.8% (active) | -84.3% (active) | -73.6% (active) | -86.4% (active)
COc1cc2c(cc1OC)C(Sc1ccc(SC)cc1)c1c(nc(N)c(C#N)c1N)O2 (centres undefined) | -56.1% (active) | -65.7% (active) | -86.9% (active) | -46.3% (active) | -79% (active) | -23.7% (active) | -92.6% (active) | -63.5% (active) | -80.7% (active) | -79% (active) | -75.8% (active) | -67% (active) | -67.4% (active) | -75.9% (active) | -36.6% (active) | -56.3% (active) | -95.3% (active) | -51.2% (active) | -80.6% (active)
Cc1cc2nc(NC(=O)CN3CCN(CCN4C(=O)c5cccc6cccc(c56)C4=O)CC3)sc2cc1C | 89% | 89.2% | 85.2% | 94.9% | 91.7% | 74.9% | 87.3% | 70.3% | 82.8% | 99.6% | 91.7% | 89.5% | 92.4% | 87.5% | 86.3% | 91.2% | 80.9% | 99.2% | 94.3%
